Assay results published in PMC4336329 (PLoS ONE, 2015).
About 14,000 (4.5%) of roughly 310,000 compounds showed an effect of 50% or more. Effects have a minus sign here. This is one part of a sample in which strong results are shown more often than they occur.

biological target: human ether-à-go-go-related gene (hERG) potassium channel (human, UniProt Q12809); experiment: primary screen, population patch clamp on CHO cells stably expressing hERG; higher = less effect of the substance
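Note: peak tail current of the secondary pulse compared with the same well before compound.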

human ether-à-go-go-related gene (hERG) potassium channel, sequence (Q12809 whole entry, looked up): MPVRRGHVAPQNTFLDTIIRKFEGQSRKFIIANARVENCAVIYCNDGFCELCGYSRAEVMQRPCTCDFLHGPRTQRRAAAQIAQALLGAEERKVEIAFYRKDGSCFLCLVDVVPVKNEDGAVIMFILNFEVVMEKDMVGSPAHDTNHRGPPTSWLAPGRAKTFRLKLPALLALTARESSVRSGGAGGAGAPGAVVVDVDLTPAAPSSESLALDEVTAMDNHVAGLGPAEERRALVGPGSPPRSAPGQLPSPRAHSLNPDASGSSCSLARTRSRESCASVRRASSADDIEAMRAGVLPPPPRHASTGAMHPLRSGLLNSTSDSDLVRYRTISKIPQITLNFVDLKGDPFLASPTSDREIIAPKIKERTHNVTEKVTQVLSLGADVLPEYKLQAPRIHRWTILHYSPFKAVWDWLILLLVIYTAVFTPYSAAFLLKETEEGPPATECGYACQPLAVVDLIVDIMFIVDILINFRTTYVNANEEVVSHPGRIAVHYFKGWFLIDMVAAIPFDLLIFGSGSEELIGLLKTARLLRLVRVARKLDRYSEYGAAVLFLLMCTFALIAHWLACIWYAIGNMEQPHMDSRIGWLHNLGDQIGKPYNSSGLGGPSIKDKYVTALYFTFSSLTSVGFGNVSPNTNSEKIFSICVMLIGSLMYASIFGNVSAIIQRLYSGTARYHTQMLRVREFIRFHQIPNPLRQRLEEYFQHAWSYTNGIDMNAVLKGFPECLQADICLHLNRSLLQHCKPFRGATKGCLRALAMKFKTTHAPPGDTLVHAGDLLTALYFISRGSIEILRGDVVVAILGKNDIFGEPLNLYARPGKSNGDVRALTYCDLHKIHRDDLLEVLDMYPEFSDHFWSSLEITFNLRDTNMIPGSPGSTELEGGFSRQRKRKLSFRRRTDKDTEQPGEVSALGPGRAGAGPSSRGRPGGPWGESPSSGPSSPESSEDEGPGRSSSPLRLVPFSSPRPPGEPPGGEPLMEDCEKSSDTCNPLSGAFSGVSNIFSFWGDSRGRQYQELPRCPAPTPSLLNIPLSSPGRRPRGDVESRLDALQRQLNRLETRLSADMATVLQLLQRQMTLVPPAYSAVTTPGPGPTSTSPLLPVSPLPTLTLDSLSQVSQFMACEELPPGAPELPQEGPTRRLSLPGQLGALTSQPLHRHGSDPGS

SMILES | hERG current change (%, negative = inhibition) at 10uM [%]
CC(=O)[C@@]1(O)CC[C@H]2[C@@H]3CCC4=CC(=O)CC[C@]4(C)[C@H]3CC[C@@]21C | 1.7
Fc1ccccc1N1CCN(C2CCCN(Cc3ccccc3C(F)(F)F)C2)CC1 (stereo not shown) | -5.91
O=C(NCCc1ccccc1)c1ccc(Cl)c([N+](=O)[O-])c1 | -27.2
COc1cccc(CCNCc2ccc(SC)cc2)c1.O=C(O)C(=O)O | -67.7
Cc1cc(C(=O)OCC(=O)N2CCN(C(=O)c3ccco3)CC2)c(C)n1-c1ccc(F)cc1 | -66.4
O=C(N/C(=C\c1cccnc1)c1nc2ccccc2[nH]1)c1cccc(Br)c1 | -54.9
CCOC(=O)N1CCC(NC(=O)CS(=O)Cc2nc(-c3ccc(C)cc3)oc2C)CC1 (stereo not shown) | -2.4
Cc1noc(NS(=O)(=O)c2ccc(NC(=O)CSc3nc4ccccc4s3)cc2)c1C | -2.99
Clc1ccc2c(c1)C(OC1CN3CCC1CC3)c1ccccc1CS2.O=C(O)/C=C\C(=O)O (stereo not shown) | -50.6
O=C(CSc1nnc(-c2ccc(Cl)cc2)n1-c1ccc(Cl)cc1)N/N=C/c1ccco1 | -41.7
CC(C)c1ccc(/C=C2\SC(=O)N(CC(=O)NC3C=CS(=O)(=O)C3)C2=O)cc1 (stereo not shown) | 5.89
O=C(CSc1ccc2nnc(-c3cccnc3)n2n1)N1CCOCC1 | -25
CCN(CC)CCN(C(=O)CN1C(=O)c2ccccc2C1=O)c1nc2cc3c(cc2s1)OCO3.Cl | -17.8
Cc1c(C(=O)Nc2c(C)n(C)n(-c3ccccc3)c2=O)oc2ccccc12 | 15.8
Cc1onc(-c2ccccc2Cl)c1C(=O)Nc1cccc(-c2nc3ncccn3c2C)c1 | -63
Brc1cccc(C=Nc2cccc3ncccc23)c1 | 7.37
COc1ccc(/C=N/N2CCOCC2)cc1Cn1nc(C)c([N+](=O)[O-])c1C | -10.8
Cc1cccc(Nc2ccc(S(=O)(=O)N3CCOCC3)cc2[N+](=O)[O-])c1 | -30.2
COc1ccsc1C(=O)N1CCN(Cc2ccc3c(c2)OCO3)CC1 | -16.5
O=C(c1cccs1)N(CC1CCCO1)c1nc(-c2ccccc2)cs1 (stereo not shown) | 2.57
Cc1nnc(-c2cccc(C(F)(F)F)c2)nc1N1CCOCC1 | -74.1

SMILES | hERG current change (%, negative = inhibition) at 10uM [%]
COc1ccccc1CN(CC(=O)NCc1ccc2c(c1)OCO2)C(=O)c1csnn1 | -34.2
COc1ccc(C(=O)Nc2ccc(N3CCN(C(=O)c4ccccc4)CC3)cc2)cc1[N+](=O)[O-] | -67.2
CCOC(=O)C1CCN(c2c(NCCCN3CCN(Cc4ccccc4)CC3)c(=O)c2=O)CC1 | 3.6
CCOC(=O)C1CCN(CC(O)COCc2ccccc2)CC1.O=C(O)C(=O)O (stereo not shown) | -31.1
Cc1cc(C)n2nc(SCC(=O)c3cc(C)n(CC4CCCO4)c3C)nc2n1 (stereo not shown) | 1.05
CS(=O)(=O)N1CCCC(C(=O)NCCCN2CCC(Cc3ccccc3)CC2)C1 (stereo not shown) | -33.5
CCOC(=O)CSc1nnc(-c2cccs2)n1-c1ccccc1 | -42.8
O=C(O)/C(=C\c1ccc2ccccc2c1)c1cccc2ccccc12 | 6.53
O=C(COc1ccccc1Cl)NNC(=O)c1ccc(-n2cncn2)c([N+](=O)[O-])c1 | 10.9
N#CC1(NC(=O)CSc2nnc(C3CC3)n2C2CC2)CCCCC1 | -8.52
O=C(CSc1nc(-c2ccccc2)c(-c2ccccc2)[nH]1)NCc1ccco1 | -1.63
O=C(Nc1ccc(Cl)c(Cl)c1)N(Cc1cccnc1)Cc1ccco1 | -73.7
NC(=O)c1sc2nc3c(cc2c1N)CCC3 | 8.92
CNCc1ccc(OCc2ccccc2)c(OC)c1 | 0.71
COc1cc(C)c(-c2nc(CN3C[C@@H]4C[C@@H](C3)c3cccc(=O)n3C4)c(C)o2)cc1C | -57.6
COc1ccc(C(C(=O)NC2CCCCC2)N(C(=O)c2ccco2)c2ccc(-n3cnnn3)c(C)c2)cc1 (stereo not shown) | 8.93
CCOc1ccc(CNCCN2CCCC2)cc1.O=C(O)C(=O)O | -63.9
CNC(=O)c1ccccc1NC(=O)c1cccc(S(=O)(=O)N2CCCCC2)c1 | -51.1
CN(C)CC(NC(=O)c1cccc(S(=O)(=O)Nc2ccc3c(c2)OCO3)c1)c1ccccc1 (stereo not shown) | -14.8
COc1ccc(OC)c(C(=O)Cn2nnc3ccccc3c2=O)c1 | 9.14
Cc1nn(Cc2ccccc2)c(C)c1C(=O)N1CCN(CC(=O)Nc2ccccc2Cl)CC1 | -50.3

SMILES | hERG current change (%, negative = inhibition) at 10uM [%]
O=C(Cc1coc(-c2ccc(F)cc2)n1)Nc1ccccc1 | -15.4
Nc1n[nH]c(N)c1N=Nc1ccc(Cl)cc1Cl | 19.1
CCCCN(CC)CCNC(=O)Cn1cnc2sc(C)c(S(=O)(=O)N3CCC(C)CC3)c2c1=O | -19.1
O=C(c1ccccc1Br)N1CCN(c2ccccn2)CC1 | 9.41
CC1Sc2ccc(S(=O)(=O)N3CCN(c4cccc(Cl)c4)CC3)cc2NC1=O (stereo not shown) | 9.32
O=C(NCc1cccnc1)c1cc(Sc2ccc(F)cc2F)nc2ccccc12 | -55.3
Cc1cc(-c2ccc(C)c(S(=O)(=O)N3CCN(c4ccccn4)CC3)c2)on1 | -21.2
COc1ccccc1-c1nnc(SCC(=O)NC2CCS(=O)(=O)C2)n1CCc1ccccc1 (stereo not shown) | 8.05
CC(C)CCNC(=O)c1ccc2c(SCC(=O)O)c3c(nc2c1)CCCC3 | -2.6
CC(C)(C)c1ccc(C(=O)NNC(=O)c2ccncc2)cc1 | 15.5
O=S(=O)(c1ccc2c(c1)OCCO2)N1CCN(Cc2ccc3c(c2)OCO3)CC1 | 3.98
C=CCc1cc(Cl)ccc1OCCNCCCOC.O=C(O)C(=O)O | -37.9
OCCC1CN(Cc2ccc(Oc3ncccn3)cc2)CCN1C1CCCCC1 (stereo not shown) | -7.34
COc1ccc(CN2CCNCC2)c(OC)c1OC | 9.67
Brc1ccc(C2C3=C(Nc4ncnn42)c2ccccc2OC3c2ccncc2)cc1 (stereo not shown) | -32
O=C(Cc1cccs1)Nc1cc(S(=O)(=O)N2CCCCC2)ccc1Cl | -0.378
CCN(CCCNC(=O)C1CCN(S(=O)(=O)CC)CC1)c1ccccc1 | -21.7
CCOc1ccc(C(=O)Nc2ccccc2CC)cc1[N+](=O)[O-] | -21.9
O=C(NC(NC(=O)c1c(F)cccc1F)c1ccc([N+](=O)[O-])cc1)c1c(F)cccc1F | -43.8
